# ± gives the standard deviation.
# T1: HaloTag-ATRX ADD domain (163-292)
# T1 chain: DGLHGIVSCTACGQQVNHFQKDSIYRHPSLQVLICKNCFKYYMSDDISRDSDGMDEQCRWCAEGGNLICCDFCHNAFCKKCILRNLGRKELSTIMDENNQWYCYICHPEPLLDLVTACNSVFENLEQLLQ
# Biological target: T1, HaloTag-ATRX ADD domain (163-292)
# Test: peptide microarray binding signal (635 nm), min-max normalized on array (fraction of array maximum); higher = stronger binding
# Conditions: peptide region: Unmod H3 variant; binder concentration: 50 nM
# Summary of the method: (§1)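 Binding signal is the mean intensity of triplicate spots, min-max scaled within each library. Histone 13-mer peptide–cellulose conjugates were spotted in triplicate on nitrocellulose with a Cy3 tracer and blocked overnight at 4°C. Probing lasted 1 h at 4°C, either with biotin-labelled HaloTag reader fusions (10 nM to 1 μM) and streptavidin-Alexa Fluor 647 or with rabbit histone antibodies (1:10,000 to 1:2,000) and anti-rabbit Alexa 647. An Axon GenePix 4000B read signal at 635 nm and misprints at 532 nm.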
row,Binder,peptide microarray binding signal
1,ATKAARKSAPSTG [Unmod H3 variant A T K A A R K S A P S T G],0.00285 ± 0.00016
2,AIHAKRVTIMPKD [Unmod H3 variant A I H A K R V T I M P K D],0.00414 ± 0.00014
3,ALQEACEAYLVGL [Unmod H3 variant A L Q E A C E A Y L V G L],0.00166 ± 5.9e-05
4,VREIAQDFKTDLR [Unmod H3 variant V R E I A Q D F K T D L R],0.00495 ± 9.5e-05
5,QDFKTDLRFQSSA [Unmod H3 variant Q D F K T D L R F Q S S A],0.00483 ± 6.5e-05

# Same assay, conditions: peptide region: Unmod H3 variant; binder concentration: 500 nM
row,Binder,peptide microarray binding signal
1,ATKAARKSAPSTG [Unmod H3 variant A T K A A R K S A P S T G],0.00757 ± 0.00026
2,AIHAKRVTIMPKD [Unmod H3 variant A I H A K R V T I M P K D],0.0132 ± 0.00021
3,ALQEACEAYLVGL [Unmod H3 variant A L Q E A C E A Y L V G L],0.00148 ± 3.6e-05
4,VREIAQDFKTDLR [Unmod H3 variant V R E I A Q D F K T D L R],0.0115 ± 0.00061
5,QDFKTDLRFQSSA [Unmod H3 variant Q D F K T D L R F Q S S A],0.011 ± 0.00018

# Biological target: HaloTag-ING2 PHD (mouse Ing2 200-280)
# Test: as above
# Conditions: peptide region: Unmod H3 variant; binder concentration: 10 nM
# Summary of the method: as §1
row,Binder,peptide microarray binding signal
1,ATKAARKSAPSTG [Unmod H3 variant A T K A A R K S A P S T G],0.0164 ± 0.0095
2,AIHAKRVTIMPKD [Unmod H3 variant A I H A K R V T I M P K D],0.00507 ± 0.00019
3,ALQEACEAYLVGL [Unmod H3 variant A L Q E A C E A Y L V G L],0.00179 ± 2.8e-05
4,VREIAQDFKTDLR [Unmod H3 variant V R E I A Q D F K T D L R],0.00853 ± 0.00018
5,QDFKTDLRFQSSA [Unmod H3 variant Q D F K T D L R F Q S S A],0.00973 ± 0.00021

# Same assay, conditions: peptide region: Unmod H3 variant; binder concentration: 100 nM
row,Binder,peptide microarray binding signal
1,ATKAARKSAPSTG [Unmod H3 variant A T K A A R K S A P S T G],0.00943 ± 0.00062
2,AIHAKRVTIMPKD [Unmod H3 variant A I H A K R V T I M P K D],0.0196 ± 0.0021
3,ALQEACEAYLVGL [Unmod H3 variant A L Q E A C E A Y L V G L],0.00163 ± 4.4e-05
4,VREIAQDFKTDLR [Unmod H3 variant V R E I A Q D F K T D L R],0.0134 ± 0.00073
5,QDFKTDLRFQSSA [Unmod H3 variant Q D F K T D L R F Q S S A],0.0168 ± 0.0012

# Biological target: anti-H3K4me3 antibody ab8580
# Test: as above
# Conditions: peptide region: Unmod H3 variant; binder concentration: 1:2,000 dilution
# Summary of the method: as §1
row,Binder,peptide microarray binding signal
1,ATKAARKSAPSTG [Unmod H3 variant A T K A A R K S A P S T G],0.00109 ± 3.3e-05
2,AIHAKRVTIMPKD [Unmod H3 variant A I H A K R V T I M P K D],0.000849 ± 2.3e-05
3,ALQEACEAYLVGL [Unmod H3 variant A L Q E A C E A Y L V G L],0.0004342 ± 4.3e-06
4,VREIAQDFKTDLR [Unmod H3 variant V R E I A Q D F K T D L R],0.00247 ± 5.5e-05
5,QDFKTDLRFQSSA [Unmod H3 variant Q D F K T D L R F Q S S A],0.00276 ± 8.1e-05

# Same assay, conditions: peptide region: Unmod H3 variant; binder concentration: 1:10,000 dilution
row,Binder,peptide microarray binding signal
1,ATKAARKSAPSTG [Unmod H3 variant A T K A A R K S A P S T G],0.001312 ± 1.3e-05
2,AIHAKRVTIMPKD [Unmod H3 variant A I H A K R V T I M P K D],0.00211
3,ALQEACEAYLVGL [Unmod H3 variant A L Q E A C E A Y L V G L],0.000628 ± 6.7e-06
4,VREIAQDFKTDLR [Unmod H3 variant V R E I A Q D F K T D L R],0.00474 ± 0.00018
5,QDFKTDLRFQSSA [Unmod H3 variant Q D F K T D L R F Q S S A],0.00542 ± 0.0011

# Biological target: anti-H3K9me3 antibody ab8898
# Test: as above
# Conditions: peptide region: Unmod H3 variant; binder concentration: 1:2,000 dilution
# Summary of the method: as §1
row,Binder,peptide microarray binding signal
1,ATKAARKSAPSTG [Unmod H3 variant A T K A A R K S A P S T G],0.000695 ± 2.7e-05
2,AIHAKRVTIMPKD [Unmod H3 variant A I H A K R V T I M P K D],0.000513 ± 1.3e-05
3,ALQEACEAYLVGL [Unmod H3 variant A L Q E A C E A Y L V G L],0.000393 ± 1.4e-05
4,VREIAQDFKTDLR [Unmod H3 variant V R E I A Q D F K T D L R],0.00248 ± 0.00019
5,QDFKTDLRFQSSA [Unmod H3 variant Q D F K T D L R F Q S S A],0.00157 ± 6.5e-05

# Same assay, conditions: peptide region: Unmod H3 variant; binder concentration: 1:10,000 dilution
row,Binder,peptide microarray binding signal
1,ATKAARKSAPSTG [Unmod H3 variant A T K A A R K S A P S T G],0.000923 ± 9.6e-06
2,AIHAKRVTIMPKD [Unmod H3 variant A I H A K R V T I M P K D],0.000692 ± 7.3e-06
3,ALQEACEAYLVGL [Unmod H3 variant A L Q E A C E A Y L V G L],0.000519 ± 5.6e-06
4,VREIAQDFKTDLR [Unmod H3 variant V R E I A Q D F K T D L R],0.00259 ± 9.2e-05
5,QDFKTDLRFQSSA [Unmod H3 variant Q D F K T D L R F Q S S A],0.00202 ± 3.2e-05

# From the supplement of paper PMC4022240
